Compound activity (PubChem)
CYP2C19 activ: activators of human cytochrome P450 2C19 | P33261 | recombinant CYP2C19, luciferin-H EGE luminescence; hits give high values; 0 = fully inhibited enzyme, 1 = untreated enzyme | activation factor at 5 µM | 96,000 tested, under 10 active;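 active = activation factor of at least 2 at 5 µM in the primary screen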;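 note: 0 = wells with 2.5 mM tranylcypromine and 1 = vehicle-only wells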
Pyk2 oligo antag: antagonists of human Pyk2 oligomerization; Q14289; Q293 cells, Pyk2 FERM NanoBiT luminescence; hits give low values; z-score (the deposit names both 25 µM and 10 µM); actives 0.83% (n = 99,000); AID 1347419;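 active = Z-score of -3 or lower, scaled per plate to the spread of control and sample wells; inactive = z-score above -3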;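 note: negative z-score means lost luminescence so less FERM oligomerization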
CYP2C19 inh: inhibitors of human CYP2C19; P33261; CYP2C19 Supersomes, luciferin-H EGE luminescence, 30 min; inhibition, % at 5 µM; actives 21% (n = 96,000); AID 778;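 active = CYP2C19 inhibition above a set limit at 5 µM in the primary screen, cut at about 50% in these data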;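 note: plate controls were negative control wells for no effect and 2.5 mM tranylcypromine positive control for full effect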
CYP2C9 inhib: human CYP2C9 inhibition; P11712; inhibition, % at 5 µM; actives 20% (n = 96,000); CYP2C9 Supersomes, luciferin-H conversion, luminescence;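 active = blocking of liver enzyme CYP2C9 beyond about 50% at 5 µM, limit read from the data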
Target sequence (P11712 whole entry, looked up): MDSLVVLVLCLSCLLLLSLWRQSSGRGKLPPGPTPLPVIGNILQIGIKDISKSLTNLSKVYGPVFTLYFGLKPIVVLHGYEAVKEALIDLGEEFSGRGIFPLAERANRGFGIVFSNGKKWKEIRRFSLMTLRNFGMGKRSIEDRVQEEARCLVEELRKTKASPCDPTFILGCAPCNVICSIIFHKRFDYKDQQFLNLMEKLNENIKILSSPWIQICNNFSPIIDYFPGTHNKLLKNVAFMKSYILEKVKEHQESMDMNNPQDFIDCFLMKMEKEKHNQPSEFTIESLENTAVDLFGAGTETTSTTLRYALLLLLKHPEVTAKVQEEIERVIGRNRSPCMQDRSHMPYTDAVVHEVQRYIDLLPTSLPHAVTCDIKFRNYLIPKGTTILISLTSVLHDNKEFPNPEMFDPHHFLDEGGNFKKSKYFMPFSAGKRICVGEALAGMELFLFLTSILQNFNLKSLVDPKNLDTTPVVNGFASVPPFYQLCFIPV
CYP2C9 activ: CYP2C9 (human) activation; recombinant CYP2C9, luciferin-H conversion, luminescence; hits give high values; factor 1 = untreated enzyme, 0 = blocked; actives 1.4% (n = 96,000); activation factor at 5 µM; P11712;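 active = activation factor of 2 or more for CYP2C9 at a 5 µM dose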;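 note: 0 = sulfaphenazole-blocked wells and 1 = vehicle-only wells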
Cav3 T inh: human Cav3.2 channel inhibition, primary screen. O95180. Cav3.2-expressing cells, Fluo-4 calcium fluorescence FDSS; hits give low values. B-score at 10 µM. actives 4% (n = 100,000). AID 449739;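 active = single-dose well whose peak fluorescence ratio is a statistical outlier from its plate by either plate-standardised score or position-corrected B-score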
An asterisk follows results filed as active. In the library only some 27% were active in any assay of this set; here they are far more common.

Results for Cc1nc2sc(C(c3ccccc3)N3CCN(c4ccccc4F)CC3)c(O)n2n1 (configuration not stated) ?
CYP2C19 activ: 0.3; Pyk2 oligo antag: -1.6; CYP2C19 inh: 66*; CYP2C9 inhib: 50; CYP2C9 activ: 0.5; Cav3 T inh: -1.3

What do the screens show for `CCN(CC)S(=O)(=O)c1cc(C(=O)Nc2ccccc2C(=O)O)ccc1OC`?
CYP2C19 activ: 0.9; Pyk2 oligo antag: -0.66; CYP2C19 inh: 13; CYP2C9 inhib: 86*; CYP2C9 activ: 0.1; Cav3 T inh: 0.66

How did Cc1noc(C)c1S(=O)(=O)N1CCCC(C(=O)N2CCN(C3CCCCC3)CC2)C1 (configuration not stated) do in these assays?
CYP2C19 activ: 1.2; CYP2C19 inh: -21; CYP2C9 inhib: 19; CYP2C9 activ: 0.8

What do the screens show for `COCCN(Cc1cc2cc(C)cc(C)c2nc1Cl)C(=O)Nc1ccccc1`?
CYP2C19 activ: 0.6; Pyk2 oligo antag: -1.5; CYP2C19 inh: 39; CYP2C9 inhib: 67*; CYP2C9 activ: 0.3; Cav3 T inh: -1.2

Results for O=C(NCc1ccccc1)C(c1ccncc1)N(C(=O)c1csnn1)C1CC1 (configuration not stated) ?
CYP2C19 activ: 0.6; Pyk2 oligo antag: 0.88; CYP2C19 inh: 45; CYP2C9 inhib: 16; CYP2C9 activ: 0.8; Cav3 T inh: -0.2

How did CCSc1nc2ccc(OC)cc2cc1C#N do in these assays?
Pyk2 oligo antag: -0.3; Cav3 T inh: 0.083

How did CC(C)(C(=O)c1ccccc1)/[N+]([O-])=C/c1ccc(Br)cc1 do in these assays?
Pyk2 oligo antag: -0.02; Cav3 T inh: -0.68

What do the screens show for `Cc1ccc(-c2nc(C3CCN(S(C)(=O)=O)CC3)no2)cc1`?
CYP2C19 activ: 1.1; Pyk2 oligo antag: -0.25; CYP2C19 inh: -6; CYP2C9 inhib: -8; CYP2C9 activ: 1.1; Cav3 T inh: -0.89

What do the screens show for `O=C(Nc1ccccc1O)c1ccccc1O`?
CYP2C19 activ: 1.3; Pyk2 oligo antag: -0.89; CYP2C19 inh: -34; CYP2C9 inhib: 63*; CYP2C9 activ: 0.4; Cav3 T inh: -0.85

What do the screens show for `COc1ccc(NC(=O)C2CCCN2S(=O)(=O)c2ccc3c(c2)CCC(=O)N3)cc1Cl` (configuration not stated)?
CYP2C19 activ: 1.1; CYP2C19 inh: -6; CYP2C9 inhib: 65*; CYP2C9 activ: 0.3; Cav3 T inh: 0.57

What do the screens show for `CC(=O)Nc1ccc(S(=O)(=O)N2CCCN(S(=O)(=O)c3ccc(C)cc3)CC2)cc1`?
CYP2C19 activ: 0.7; Pyk2 oligo antag: -0.17; CYP2C19 inh: 29; CYP2C9 inhib: 43; CYP2C9 activ: 0.6; Cav3 T inh: 0.074

How did O=C(Cc1cccc2ccccc12)N1CCCc2ccccc21 do in these assays?
CYP2C19 activ: 0.6; Pyk2 oligo antag: -1.4; CYP2C19 inh: 43; CYP2C9 inhib: -132; CYP2C9 activ: 2.3*; Cav3 T inh: -4.5*

What do the screens show for `c1ccc(-c2cn3c4c(sc3n2)CCCC4)cc1`?
CYP2C19 activ: 0.4; Pyk2 oligo antag: 0.66; CYP2C19 inh: 57*; CYP2C9 inhib: 19; CYP2C9 activ: 0.8; Cav3 T inh: -1.1

What do the screens show for `CC(=O)N(Cc1ccco1)C1(C(=O)NC2CCCC2)CCCCC1`?
CYP2C19 activ: 0.9; Pyk2 oligo antag: -0.28; CYP2C19 inh: 10; CYP2C9 inhib: 13; CYP2C9 activ: 0.9; Cav3 T inh: -0.74

How did COC(=O)c1ccccc1NC(=O)Cn1cnc2cc(C)c(C)cc21 do in these assays?
CYP2C19 activ: 0.6; Pyk2 oligo antag: 1.3; CYP2C19 inh: 42; CYP2C9 inhib: 16; CYP2C9 activ: 0.8; Cav3 T inh: -0.026

Results for COc1ccc(/C=N/NC(=O)c2ccn[nH]2)cc1COc1ccc(F)cc1 ?
CYP2C19 activ: 0.7; Pyk2 oligo antag: -3.2*; CYP2C19 inh: 27; CYP2C9 inhib: 19; CYP2C9 activ: 0.8; Cav3 T inh: -0.24

How did O=C(Nc1c(C(=O)O)oc2ccc(Br)cc12)c1ccccc1 do in these assays?
CYP2C19 activ: 1; CYP2C19 inh: -1; CYP2C9 inhib: 34; CYP2C9 activ: 0.7; Cav3 T inh: -1.5

What do the screens show for `CC(=O)N1N=C(c2ccc(Cl)cc2)OC1c1ccc(C(C)C)cc1` (configuration not stated)?
CYP2C19 activ: 0.5; Pyk2 oligo antag: -0.22; CYP2C19 inh: 55*; CYP2C9 inhib: 22; CYP2C9 activ: 0.8; Cav3 T inh: -2.4

How did COc1ccc(N(C(=O)c2ccccc2OC(C)=O)C(C)C2CC2)cc1 (configuration not stated) do in these assays?
CYP2C19 activ: 0.6; Pyk2 oligo antag: -1; CYP2C19 inh: 44; CYP2C9 inhib: 32; CYP2C9 activ: 0.7; Cav3 T inh: 0.16
